# Data taken from PubChem BioAssay (NCI).
# This is part of a sample that, as a whole, favours compounds with a hit. Of some 83,000 tested, about 20% had one in any assay.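 How to read the values: 0–100, growth inhibition (40 = 60% inhibited); 0, no net growth; -100 to 0, cell death (-40 = 40% of starting cells died; -100 = all dead).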 A number with no mark means an inactive call. Activity calls are given as the source filed them. Rule for the calls: active = growth percent below 10; inactive = the rest.
# System: NCI-H460 lung
# Assay: NCI-60 one-dose screen, 48 h (100 = growth as untreated, 0 = no growth, -100 = all killed)
# Conditions: 10 µM unless noted
row,Structure (SMILES),growth
1,C=C(C)[C@@H]1CC[C@]2(C(=O)NCCCN(CCC#N)CCC#N)CC[C@]3(C)[C@H](CC[C@@H]4[C@@]5(C)CCC(=O)C(C)(C)[C@@H]5CC[C@]43C)[C@@H]12,101%
2,O=C(CN1C(=O)S/C(=C\c2ccccc2)C1=O)Nc1ccc(C(=O)/C=C/c2cc3ccccc3nc2Cl)cc1,88.3%
3,N#Cc1c(-c2cccs2)cc(-c2cnccn2)nc1SCC(=O)NNC(=S)Nc1ccc(F)cc1,105%
4,CN1CCN(c2nc(-c3cnc4ccccc4n3)cc3ccccc23)CC1,41.3%
5,Cc1cc(O)c(=O)cc2c1C[C@H]1CC(C)(C)/C=C/C[C@]3(C)Oc4cc(=O)c(O)cc(C)c4C[C@H]3C[C@H](O)[C@@]1(C)O2,0.132% (active)
6,CC(C)=CCC[C@](C)(O)[C@H]1CC[C@]2(C)[C@@H]1CC[C@@H]1[C@@]3(C)CCC(NC(=O)c4ccccc4C(=O)O)C(C)(C)[C@@H]3CC[C@]12C (stereo partly drawn),110%
7,CN1CCN(c2ccc3c(C(N)=O)c(NC(=O)c4ccc(C(C)(C)C)cc4)sc3c2)CC1,53.8%
8,COc1ccc(-c2nc(SCC(C)C)nc(N/N=C\c3cccc([N+](=O)[O-])c3)c2C#N)cc1,14.1%
9,Cc1cc(F)cc(NS(=O)(=O)c2ccc(-c3cnc(C4CC4)o3)cc2)c1,13.8%
10,C/C(=N\NC(=O)CSc1nc2sc3c(c2c(=O)n1-c1ccccc1)CCC(C)C3)c1ccc(Cl)cc1 (stereo not drawn),4.18% (active)
11,COc1ccc(NC(=O)[C@H](C)N)cc1C(=O)Nc1cccc(-c2cc(=O)c3c(OC)c(OC)c(OC)cc3o2)c1,52.4%
12,CC[C@H](C)[C@H]1NC(=O)[C@@H]([C@H](O)C(C)C)NC(=O)[C@@H](C)N(C)C(=O)[C@H](C)N(C)C(=O)[C@H](CC(C)C)NC(=O)[C@H](CC(C)C)N(C)C(=O)[C@H](C)N(C)C1=O,1.46% (active)
13,IP(CCCSc1n(Cc2ccc3ccccc3c2)c(-c2ccccc2)c(-c2ccccc2)[n+]1Cc1ccc2ccccc2c1)(c1ccccc1)(c1ccccc1)c1ccccc1,22.8%
14,N/C(=N\OC(=O)CSc1nc2ccccc2s1)c1ccc(Cl)cc1,108%
15,CC(=O)NC(C)(C)C(=O)N[C@@H](C)C(=O)NC(C)(C)C(=O)N[C@@H](C)C(=O)NC(C)(C)C(=O)N[C@@H](C)C(=O)N[C@@H](CCC(N)=O)C(=O)NC(C)(C)C(=O)N[C@H](C(=O)NC(C)(C)C(=O)NCC(=O)N[C@@H](CC(C)C)C(=O)NC(C)(C)C(=O)N1CCC[C@H]1C(=O)N[C@H](C(=O)NC(C)(C)C(=O)NC(C)(C)C(=O)N[C@@H](CCC(N)=O)C(=O)N[C@@H](CCC(N)=O)C(=O)N[C@H](CO)CC1CCCCC1)C(C)C)C(C)C,45.1% [5 µM]
16,CCOC(=O)C1=C(C)Nc2nnc(Nc3ccccc3)n2C1c1ccccc1 (stereo not drawn),-28.3% (active)
17,COc1cc(OC)c(S(N)(=O)=O)cc1C(=O)/C=C/c1ccccc1,3.32% (active)
18,CCOC(=O)/C(F)=C/C1CC1C1CCCCC1 (stereo not drawn),104%
